Paper PMC7862700, “An all-to-all approach to the identification of sequence-specific readers for epigenetic DNA modifications on cytosine”

Columns and labels:
Assay in all cases: DAPPL (digital affinity profiling via proximity ligation, sequencing); 10 mM Tris-HCl pH 7.5, 50 mM NaCl, 1 mM DTT, 4% glycerol, room temperature, 30 min; GST-TFs on glutathione beads, 16-mer random dsDNA library, 0.1% formaldehyde crosslink after washing; high values mean tight binding
Settings in all cases: protein: recombinant; tags: N-terminal GST; dsDNA, one strand shown
ERF = target: T1, ERF (Homo sapiens, UniProt P50548 1-548)
T1 sequence: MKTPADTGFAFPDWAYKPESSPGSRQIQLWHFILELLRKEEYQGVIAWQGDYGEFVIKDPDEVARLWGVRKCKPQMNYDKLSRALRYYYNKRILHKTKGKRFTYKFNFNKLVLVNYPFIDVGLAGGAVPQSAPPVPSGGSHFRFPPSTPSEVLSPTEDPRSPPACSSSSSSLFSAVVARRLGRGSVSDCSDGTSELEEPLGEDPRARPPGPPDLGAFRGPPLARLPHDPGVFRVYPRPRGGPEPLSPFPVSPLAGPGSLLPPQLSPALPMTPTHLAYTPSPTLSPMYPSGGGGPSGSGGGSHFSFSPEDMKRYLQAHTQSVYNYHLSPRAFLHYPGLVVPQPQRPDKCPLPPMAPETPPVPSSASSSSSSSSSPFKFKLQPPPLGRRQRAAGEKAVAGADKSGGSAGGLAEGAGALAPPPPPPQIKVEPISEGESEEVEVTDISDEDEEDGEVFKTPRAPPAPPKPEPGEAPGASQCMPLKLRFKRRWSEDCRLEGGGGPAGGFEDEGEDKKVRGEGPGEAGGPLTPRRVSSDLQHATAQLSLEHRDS
In short: (§1)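 Yeast served to express human transcription factors as GST fusions, which were then captured on glutathione beads and labelled with DNA barcodes. Pooled with a tag-only sample, they were incubated with 200 nmole of a 16-mer random double-stranded DNA library for 30 min at room temperature in Tris/NaCl/DTT/glycerol buffer, washed, crosslinked with 0.1% formaldehyde, ligated by proximity, amplified by PCR and sequenced. Dividing each hexamer's read frequency for a factor by its frequency for the tag-only sample gives the binding signal.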

ETV3L = target: T2, ETV3L (Homo sapiens, UniProt Q6ZN32 1-361)
T2 sequence: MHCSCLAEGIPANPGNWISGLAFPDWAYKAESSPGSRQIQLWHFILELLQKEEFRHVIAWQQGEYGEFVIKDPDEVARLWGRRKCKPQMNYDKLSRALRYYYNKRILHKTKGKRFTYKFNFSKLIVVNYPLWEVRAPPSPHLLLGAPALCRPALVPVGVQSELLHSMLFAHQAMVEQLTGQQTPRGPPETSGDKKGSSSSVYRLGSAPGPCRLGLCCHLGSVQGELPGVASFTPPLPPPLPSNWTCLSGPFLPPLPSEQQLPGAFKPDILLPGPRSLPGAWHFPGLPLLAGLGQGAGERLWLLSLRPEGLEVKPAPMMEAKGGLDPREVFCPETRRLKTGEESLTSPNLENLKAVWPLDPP
In short: as §1

ETS2 = target: T3, ETS2 (Homo sapiens, UniProt P15036 1-469)
T3 sequence: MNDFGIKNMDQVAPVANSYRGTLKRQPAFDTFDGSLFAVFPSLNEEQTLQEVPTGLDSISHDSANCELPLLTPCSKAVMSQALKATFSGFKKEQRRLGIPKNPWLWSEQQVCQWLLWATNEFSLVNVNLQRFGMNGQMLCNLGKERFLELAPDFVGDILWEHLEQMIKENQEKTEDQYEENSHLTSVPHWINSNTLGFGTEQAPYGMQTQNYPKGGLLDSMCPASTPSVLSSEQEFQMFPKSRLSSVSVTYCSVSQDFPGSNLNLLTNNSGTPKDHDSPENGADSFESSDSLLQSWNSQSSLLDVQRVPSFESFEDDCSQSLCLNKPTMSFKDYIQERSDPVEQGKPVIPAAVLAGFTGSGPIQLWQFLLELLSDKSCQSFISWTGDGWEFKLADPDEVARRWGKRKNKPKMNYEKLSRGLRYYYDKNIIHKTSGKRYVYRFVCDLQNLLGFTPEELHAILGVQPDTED
In short: as §1

SPDEF = target: T4, SPDEF (Homo sapiens, UniProt O95238 1-335)
T4 sequence: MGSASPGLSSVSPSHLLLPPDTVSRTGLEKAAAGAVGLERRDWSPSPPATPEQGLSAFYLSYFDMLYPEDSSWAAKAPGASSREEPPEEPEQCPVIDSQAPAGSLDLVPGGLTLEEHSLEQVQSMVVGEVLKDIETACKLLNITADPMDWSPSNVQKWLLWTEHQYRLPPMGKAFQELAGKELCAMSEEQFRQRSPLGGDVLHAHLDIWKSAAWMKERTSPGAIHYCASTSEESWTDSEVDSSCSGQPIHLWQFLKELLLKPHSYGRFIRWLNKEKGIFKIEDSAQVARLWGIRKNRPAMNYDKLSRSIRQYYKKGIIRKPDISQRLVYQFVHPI
In short: as §1

ETV7 = target: T5, ETV7 (Homo sapiens, UniProt Q9Y603 1-341)
T5 sequence: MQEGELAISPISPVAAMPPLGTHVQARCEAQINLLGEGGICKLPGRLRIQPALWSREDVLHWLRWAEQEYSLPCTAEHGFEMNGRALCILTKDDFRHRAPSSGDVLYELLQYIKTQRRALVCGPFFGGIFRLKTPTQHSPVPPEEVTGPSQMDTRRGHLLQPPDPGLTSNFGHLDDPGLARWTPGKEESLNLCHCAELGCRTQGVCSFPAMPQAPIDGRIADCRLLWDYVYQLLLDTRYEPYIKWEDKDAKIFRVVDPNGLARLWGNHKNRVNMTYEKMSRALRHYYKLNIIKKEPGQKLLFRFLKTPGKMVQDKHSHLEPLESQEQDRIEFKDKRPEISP
In short: as §1

ELF5 = target: T6, ELF5 (Homo sapiens, UniProt Q9UKW6-2 1-255)
T6 sequence: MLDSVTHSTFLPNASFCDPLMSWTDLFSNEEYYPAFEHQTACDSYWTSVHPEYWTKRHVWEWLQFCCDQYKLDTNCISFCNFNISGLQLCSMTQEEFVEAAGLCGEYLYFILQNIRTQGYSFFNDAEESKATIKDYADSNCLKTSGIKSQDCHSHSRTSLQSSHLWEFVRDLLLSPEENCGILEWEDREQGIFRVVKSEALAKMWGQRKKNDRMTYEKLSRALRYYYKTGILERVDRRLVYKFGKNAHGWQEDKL
In short: as §1

ETV3 = target: T7, ETV3 (Homo sapiens, UniProt P41162-2 1-143)
T7 sequence: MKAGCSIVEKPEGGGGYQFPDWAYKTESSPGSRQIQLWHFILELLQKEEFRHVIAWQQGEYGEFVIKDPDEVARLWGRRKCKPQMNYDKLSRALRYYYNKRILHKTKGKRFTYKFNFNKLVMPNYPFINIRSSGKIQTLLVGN
In short: as §1

ETV6 = ETV6 (Homo sapiens, UniProt P41212 1-452)
In short: as §1

Sequence of ETV6 (P41212 whole entry): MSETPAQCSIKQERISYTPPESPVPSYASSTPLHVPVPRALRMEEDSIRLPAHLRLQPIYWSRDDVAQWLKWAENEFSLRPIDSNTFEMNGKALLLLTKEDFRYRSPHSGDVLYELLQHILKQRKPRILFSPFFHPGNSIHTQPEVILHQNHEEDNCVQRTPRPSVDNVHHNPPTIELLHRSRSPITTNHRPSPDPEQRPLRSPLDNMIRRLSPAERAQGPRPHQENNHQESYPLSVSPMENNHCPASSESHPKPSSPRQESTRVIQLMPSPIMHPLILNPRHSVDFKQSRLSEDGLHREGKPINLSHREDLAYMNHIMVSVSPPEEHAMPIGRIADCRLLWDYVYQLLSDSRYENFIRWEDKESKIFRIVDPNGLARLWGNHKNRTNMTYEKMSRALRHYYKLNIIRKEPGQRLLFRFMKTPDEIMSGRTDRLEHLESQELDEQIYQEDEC

Row | Sequence | binding signal (ERF) | binding signal (ETV3L) | binding signal (ETS2) | binding signal (SPDEF) | binding signal (ETV7) | binding signal (ELF5) | binding signal (ETV3) | binding signal (ETV6)
1 | TTTTGG | 1.47 fold enrichment (6-mer frequency, TF over GST control) | 1.48 fold enrichment (6-mer frequency, TF over GST control) | 1.55 fold enrichment (6-mer frequency, TF over GST control) | 1.36 fold enrichment (6-mer frequency, TF over GST control) | 1.43 fold enrichment (6-mer frequency, TF over GST control) | 1.34 fold enrichment (6-mer frequency, TF over GST control) | 1.36 fold enrichment (6-mer frequency, TF over GST control) | 1.42 fold enrichment (6-mer frequency, TF over GST control)
2 | GTTAAC | 1.12 fold enrichment (6-mer frequency, TF over GST control) | 1.14 fold enrichment (6-mer frequency, TF over GST control) | 1.22 fold enrichment (6-mer frequency, TF over GST control) | 1.23 fold enrichment (6-mer frequency, TF over GST control) | 1.24 fold enrichment (6-mer frequency, TF over GST control) | 1.22 fold enrichment (6-mer frequency, TF over GST control) | 1.27 fold enrichment (6-mer frequency, TF over GST control) | 1.18 fold enrichment (6-mer frequency, TF over GST control)
3 | GCTTAC | 1.13 fold enrichment (6-mer frequency, TF over GST control) | 1.09 fold enrichment (6-mer frequency, TF over GST control) | 1.09 fold enrichment (6-mer frequency, TF over GST control) | 1.23 fold enrichment (6-mer frequency, TF over GST control) | 1.03 fold enrichment (6-mer frequency, TF over GST control) | 1.14 fold enrichment (6-mer frequency, TF over GST control) | 1.23 fold enrichment (6-mer frequency, TF over GST control) | 1.03 fold enrichment (6-mer frequency, TF over GST control)
4 | ATGATG | 1.27 fold enrichment (6-mer frequency, TF over GST control) | 1.41 fold enrichment (6-mer frequency, TF over GST control) | 1.27 fold enrichment (6-mer frequency, TF over GST control) | 1.22 fold enrichment (6-mer frequency, TF over GST control) | 1.43 fold enrichment (6-mer frequency, TF over GST control) | 1.25 fold enrichment (6-mer frequency, TF over GST control) | 1.43 fold enrichment (6-mer frequency, TF over GST control) | 1.38 fold enrichment (6-mer frequency, TF over GST control)
5 | AACCCT | 1.17 fold enrichment (6-mer frequency, TF over GST control) | 1.24 fold enrichment (6-mer frequency, TF over GST control) | 1.26 fold enrichment (6-mer frequency, TF over GST control) | 1.17 fold enrichment (6-mer frequency, TF over GST control) | 1.24 fold enrichment (6-mer frequency, TF over GST control) | 1.28 fold enrichment (6-mer frequency, TF over GST control) | 1.27 fold enrichment (6-mer frequency, TF over GST control) | 1.33 fold enrichment (6-mer frequency, TF over GST control)
6 | TGCTCC | 1.42 fold enrichment (6-mer frequency, TF over GST control) | 1.45 fold enrichment (6-mer frequency, TF over GST control) | 1.45 fold enrichment (6-mer frequency, TF over GST control) | 1.74 fold enrichment (6-mer frequency, TF over GST control) | 1.63 fold enrichment (6-mer frequency, TF over GST control) | 1.37 fold enrichment (6-mer frequency, TF over GST control) | 1.37 fold enrichment (6-mer frequency, TF over GST control) | 1.34 fold enrichment (6-mer frequency, TF over GST control)
7 | ACGAAT | 1.17 fold enrichment (6-mer frequency, TF over GST control) | 1.15 fold enrichment (6-mer frequency, TF over GST control) | 1.1 fold enrichment (6-mer frequency, TF over GST control) | 1.13 fold enrichment (6-mer frequency, TF over GST control) | 1.23 fold enrichment (6-mer frequency, TF over GST control) | 1.11 fold enrichment (6-mer frequency, TF over GST control) | 1.11 fold enrichment (6-mer frequency, TF over GST control) | 1.11 fold enrichment (6-mer frequency, TF over GST control)
8 | TTTTAA | 1.37 fold enrichment (6-mer frequency, TF over GST control) | 1.28 fold enrichment (6-mer frequency, TF over GST control) | 1.28 fold enrichment (6-mer frequency, TF over GST control) | 1.21 fold enrichment (6-mer frequency, TF over GST control) | 1.32 fold enrichment (6-mer frequency, TF over GST control) | 1.17 fold enrichment (6-mer frequency, TF over GST control) | 1.23 fold enrichment (6-mer frequency, TF over GST control) | 1.27 fold enrichment (6-mer frequency, TF over GST control)
9 | TCTCTC | 1.31 fold enrichment (6-mer frequency, TF over GST control) | 1.38 fold enrichment (6-mer frequency, TF over GST control) | 1.2 fold enrichment (6-mer frequency, TF over GST control) | 1.28 fold enrichment (6-mer frequency, TF over GST control) | 1.11 fold enrichment (6-mer frequency, TF over GST control) | 1.24 fold enrichment (6-mer frequency, TF over GST control) | 1.37 fold enrichment (6-mer frequency, TF over GST control) | 1.27 fold enrichment (6-mer frequency, TF over GST control)
10 | TTTTCG | 1.25 fold enrichment (6-mer frequency, TF over GST control) | 1.41 fold enrichment (6-mer frequency, TF over GST control) | 1.26 fold enrichment (6-mer frequency, TF over GST control) | 1.16 fold enrichment (6-mer frequency, TF over GST control) | 1.2 fold enrichment (6-mer frequency, TF over GST control) | 1.3 fold enrichment (6-mer frequency, TF over GST control) | 1.25 fold enrichment (6-mer frequency, TF over GST control) | 1.09 fold enrichment (6-mer frequency, TF over GST control)
11 | TGCTAT | 1.33 fold enrichment (6-mer frequency, TF over GST control) | 1.4 fold enrichment (6-mer frequency, TF over GST control) | 1.52 fold enrichment (6-mer frequency, TF over GST control) | 1.48 fold enrichment (6-mer frequency, TF over GST control) | 1.43 fold enrichment (6-mer frequency, TF over GST control) | 1.33 fold enrichment (6-mer frequency, TF over GST control) | 1.45 fold enrichment (6-mer frequency, TF over GST control) | 1.38 fold enrichment (6-mer frequency, TF over GST control)
12 | ATTGTA | 1.27 fold enrichment (6-mer frequency, TF over GST control) | 1.28 fold enrichment (6-mer frequency, TF over GST control) | 1.17 fold enrichment (6-mer frequency, TF over GST control) | 1.18 fold enrichment (6-mer frequency, TF over GST control) | 1.28 fold enrichment (6-mer frequency, TF over GST control) | 1.21 fold enrichment (6-mer frequency, TF over GST control) | 1.26 fold enrichment (6-mer frequency, TF over GST control) | 1.27 fold enrichment (6-mer frequency, TF over GST control)
13 | TTCTTC | 1.78 fold enrichment (6-mer frequency, TF over GST control) | 1.83 fold enrichment (6-mer frequency, TF over GST control) | 1.7 fold enrichment (6-mer frequency, TF over GST control) | 1.72 fold enrichment (6-mer frequency, TF over GST control) | 1.7 fold enrichment (6-mer frequency, TF over GST control) | 2.02 fold enrichment (6-mer frequency, TF over GST control) | 1.8 fold enrichment (6-mer frequency, TF over GST control) | 1.93 fold enrichment (6-mer frequency, TF over GST control)
14 | CTTAAT | 1.27 fold enrichment (6-mer frequency, TF over GST control) | 1.4 fold enrichment (6-mer frequency, TF over GST control) | 1.37 fold enrichment (6-mer frequency, TF over GST control) | 1.25 fold enrichment (6-mer frequency, TF over GST control) | 1.33 fold enrichment (6-mer frequency, TF over GST control) | 1.25 fold enrichment (6-mer frequency, TF over GST control) | 1.27 fold enrichment (6-mer frequency, TF over GST control) | 1.25 fold enrichment (6-mer frequency, TF over GST control)
15 | TATCGA | 1.38 fold enrichment (6-mer frequency, TF over GST control) | 1.41 fold enrichment (6-mer frequency, TF over GST control) | 1.44 fold enrichment (6-mer frequency, TF over GST control) | 1.34 fold enrichment (6-mer frequency, TF over GST control) | 1.32 fold enrichment (6-mer frequency, TF over GST control) | 1.18 fold enrichment (6-mer frequency, TF over GST control) | 1.25 fold enrichment (6-mer frequency, TF over GST control) | 1.35 fold enrichment (6-mer frequency, TF over GST control)
